RmlCD inh mix: mixture blocks RmlC and RmlD coupled enzyme activity. RmlC/RmlD coupled enzyme inhibition, 384-well mixture HTS. inhibition, % at 5.5 µM. 0.39% of 110,000 active; in the data active = inhibition above about 30%, passing the limit was not always enough
RT RNaseH block: blocks HIV-1 RNase H cleavage of RNA/DNA duplex | inhibition, % at 10 µM | 1.9% of 65,000 active | RT-RNase H RNA/DNA duplex cleavage, fluorescence | P04585; in the data active = inhibition above about 50%
* = called active by the depositor; ? = inconclusive; / = no result shown; + = active, no number. Only a selection was taken, and hits are over-represented in it overall.

SMILES	RmlCD inh mix	RT RNaseH block
O=C1NC[C@H](c2ccccc2)N(CCc2cccc3ccccc23)C1=O	4	/
C=CCn1c(SCC(=O)Nc2nccs2)nnc1-c1cc2cccc(OC)c2o1	12	53*
CCOC(=O)C1C(=O)NC(SC)=C(C#N)C1c1ccccc1F (configuration not stated)	-6	-7
COc1ccc2cc3cc(C(=O)Nc4cc(OC)c(OC)c(OC)c4)oc3nc2c1	13	/
COC(=O)c1sc(=S)n(-c2cc(F)ccc2F)c1N	-1	72*
O=C(Cn1c(=O)oc2cc(S(=O)(=O)N3CCCCCC3)ccc21)NC1CCCCCCC1	-8	26
CC(C)[C@@]1(NC(=O)[C@@H]2C=C3c4cccc5[nH]cc(c45)C[C@H]3N(C)C2)O[C@@]2(O)[C@@H]3CCCN3C(=O)[C@H](Cc3ccccc3)N2C1=O	/	55*
O=C(c1ccc2nc(-c3ccco3)c(-c3ccco3)nc2c1)N1CCN(c2ccccc2)CC1	-4	76*
O=C(c1ccco1)N1CCN(c2ccc(Cl)c(Cl)c2)CC1	10	-3
Cc1cc(C)cc(NC(=O)CSCc2nc3c(nnn3Cc3ccc(F)cc3)c(=O)[nH]2)c1	-38	/
COCCNC(=O)c1c(N)n(/N=C/c2cccs2)c2nc3ccccc3nc12	-145	-44
Cc1c(O)ccc2c3c(c(=O)oc12)CCCC3	70	-26
O=C(O)CCc1ccc(-c2cccs2)n1NC(=O)c1ccc(O)cc1	-44	51*
COC(=O)c1cccc(Oc2nc(N3CCOCC3)nc(N3CCOCC3)n2)c1	/	-15
Cc1cc(NC(=O)c2ccc(S(=O)(=O)N3CCCC3)cc2)nc2c1c(=O)oc1ccccc12	12	72*
Cc1cc(C)cc(OCC(=O)Nc2ccccc2C(=O)NCc2ccco2)c1	-7	60*
COc1ccc(-n2c(-c3ccco3)n[nH]c2=S)cc1	13	57*
CCOC(=O)c1c(NC(=O)CC2SC(N)=NC2=O)sc2c1CCCC2 (configuration not stated)	26	/
CCn1c(-c2c[nH]c3ccccc23)n[nH]c1=S	2	-21
COC(=O)c1ccc(CSc2nnnn2-c2ccc(C)cc2C)o1	-2	-33
Cc1cc(NCc2ccccn2)ccc1Br	-3	/
CCOC(=O)c1cc(OC(=O)c2cccs2)n(-c2ccccc2)n1	-8	50*
COc1ccc(/C=C\C(=O)CC(O)(c2ccccc2)C(F)(F)F)cc1 (configuration not stated)	4	/
COc1ccc(N2C(=O)CC(Sc3nnc(-c4ccccc4)o3)C2=O)cc1 (configuration not stated)	-2	-1
CCN1C(=O)c2ccccc2S(=O)(=O)c2ccc(C(=O)NCc3cccnc3)cc21	-15	-4
SMILES	RmlCD inh mix	RT RNaseH block
COC(=O)C1C(=O)N2CCCSC2=C(C#N)C1c1cccs1 (configuration not stated)	-6	0
CCCCc1nc2ccccc2c(=O)n1NC(=O)c1c(O)c2c(n(CC(C)C)c1=O)CCCC2	-7	52*
O=C(Nc1ccc2nc(-c3ccc(Br)o3)[nH]c2c1)c1ccco1	7	55*
CSc1nsc(SCC(=O)N2CCN(c3ccccc3)CC2)n1	0	-8
Cn1c(=O)c(C(=O)CCl)c(N)n(CC2CC2)c1=O	14	/
COc1ccc(C2CC(=O)C(C=NCCN3CCOCC3)=C(O)C2)cc1 (configuration not stated)	-26	54*
O=C(COC(=O)Cc1ccc(S(=O)(=O)N2CCOCC2)s1)Nc1ccc2c(c1)OCO2	8	/
O=C1CC(Sc2nnc(-c3ccccc3O)o2)C(=O)N1c1ccccc1 (configuration not stated)	/	55*
Cc1onc(-c2ccccc2Cl)c1C(=O)NCc1ccc(S(N)(=O)=O)cc1	-33	-5
COCCOc1nc2c(c(=O)n(C)c(=O)n2C)n1Cc1cccc(OC)c1	10	/
O=C(NCc1ccccc1)N(Cc1nc2ccccc2c(=O)[nH]1)C1CCCC1	-1	-7
Cc1ccc(-n2c(SCC(=O)NCc3ccco3)nc3sc(C)c(C)c3c2=O)cc1	3	55*
O=C(Nc1ccc(N2CCOCC2)cc1)Nc1ccc2nc(-c3ccco3)c(-c3ccco3)nc2c1	-10	68*
O=C(CSc1nnnn1-c1ccc(F)cc1)NC1CCCCC1	9	-3
CCN1C(=O)/C(=C2/Sc3ccc(OC)cc3N2C)SC1=Nc1ccc(C(C)=O)cc1	/	6
COCCNc1cc(C)c(C#N)c2nc3ccccc3n12	36*	-7
COC(=O)c1ccc(=O)n(Cc2ccc3c(c2)OCO3)c1	-17	-11
CC(C)Cn1c2c(c(O)c(C(=O)Nc3ncccc3O)c1=O)CCCC2	6	8
CN1C(=S)SC(C)(NO)C1(C)C (configuration not stated)	-9	51*
N#Cc1c(-c2ccccc2)cc(-c2ccco2)c(C#N)c1N	/	46
COc1ccccc1N1CCN(C(=O)c2cc(-c3ccc(C)cc3)on2)CC1	10	-17
C=CCn1c(SCC(=O)Nc2ccccc2OC)nnc1-c1ccco1	30	7
NC(=O)CN(c1ccccc1)C1SC(=O)N(Cc2ccccc2)C1=O (configuration not stated)	7	2
O=P(O)(CN1CCCCC1)C1CCCCC1O (configuration not stated)	/	-8
COc1ccc(CNC(=O)CCCCCn2c(SCC#N)nc3cc4c(cc3c2=O)OCO4)cc1	6	57*
SMILES	RmlCD inh mix	RT RNaseH block
COc1ccccc1N1C(=O)CC(Sc2nccc(C)n2)C1=O (configuration not stated)	-11	60*
COc1ccc(-c2nc(C#N)c(NCC3CCCO3)o2)cc1OC (configuration not stated)	42*	-4
Cc1c(-c2c(C#N)c(N)nc3c2CCCCCC3)cnn1C	13	/
CCOc1ccccc1N1Cc2cc(C)c(C)cc2C1	5	53*
Cn1c(=O)n(C)c2cc(S(=O)(=O)N3CCOCC3)ccc21	3	-6
Cn1c(=O)c2c(ncn2CC(O)CNc2ccc(Br)cc2)n(C)c1=O (configuration not stated)	-3	-6
COc1ccc(OC)c(S(=O)(=O)Nc2ccc(Oc3ccccc3)cc2)c1	5	/
CCOC(=O)/C=C/S(=O)(=O)c1ccc(NC(C)=O)cc1	?	50*
Cc1ccc2cc(C#N)c(SCC(=O)NCC3CCCO3)nc2c1 (configuration not stated)	-1	-37
CC(C)(C)c1ccc(OCC(O)CSc2ncn[nH]2)cc1 (configuration not stated)	7	/
CC1CCc2cc(F)ccc2N1C(=O)CSc1nnc2c(n1)[nH]c1ccc(F)cc12 (configuration not stated)	16	/
Cc1ccccc1OCC(O)Cn1c(NCc2ccccc2)nc2c1c(=O)[nH]c(=O)n2C (configuration not stated)	6	/
Clc1ccc(-c2nn3c(Cn4cnc5ccccc54)nnc3s2)c(Cl)c1	/	71*
CCOC(=O)N1CCN(c2c(NCC3CCN(Cc4cccc(C)c4)CC3)c(=O)c2=O)CC1	-6	-4
COc1cc2[nH]c(=S)n(NC(=O)CC(C)C)c(=O)c2cc1OC	7	2
Cc1oc(C)c2c(=O)ccc3c(c12)OC(N)=C(C#N)C3c1ccccc1 (configuration not stated)	-9	-5
COc1cccc(-c2nnc(NC(=O)c3cccc(F)c3)o2)c1	-6	-1
CCOc1cc2c(cc1OCC)C(c1cc(OC)c(O)c(OC)c1)NCC2 (configuration not stated)	/	2
CN1C(=O)C(C(=O)NC(C)(C)C)C2c3ccccc3OC13CCCCC23 (configuration not stated)	-12	-26
O=C(NCCCN1CCC(Cc2ccccc2)CC1)C1CC(=O)N(C2CCCCCC2)C1 (configuration not stated)	-5	/
COc1cc(-c2nnc(SCc3cc(=O)oc4cc(O)c(O)cc34)o2)cc(OC)c1OC	-3	/

Screens from PubChem BioAssay.
